Only some compounds are listed: those with a hit (about 7% of all), similar ones and a draw of the others.
ADAM17 inh: inhibitors of human ADAM17 | P78536 | recombinant ADAM17, EDANS/DABCYL FRET peptide cleavage | inhibition, % at 6.95 µM | actives 0.83% (n = 370,000);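 active = inhibition above the mean of compounds lying between control limits plus 3 SD, set per campaign, cut at about 8.5% in these data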
AHR act: activates the human aryl hydrocarbon receptor; P35869; AHR-responsive luciferase reporter cells, luminescence; activation, % at 5 µM; actives 2.5% (n = 320,000); in the data active = activation above about 47%
ADAM10 inh: inhibits human ADAM10 | recombinant ADAM10, EDANS/DABCYL FRET peptide cleavage, 3 h | actives 0.62% (n = 370,000) | inhibition, % at 7 µM | O14672 | AID 720582;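 active = inhibition above a per-campaign cutoff equal to the mean of compounds falling between control-based bounds plus 3 SD, cut at about 20% in these data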
Target sequence (O14672 214-748 limits assumed): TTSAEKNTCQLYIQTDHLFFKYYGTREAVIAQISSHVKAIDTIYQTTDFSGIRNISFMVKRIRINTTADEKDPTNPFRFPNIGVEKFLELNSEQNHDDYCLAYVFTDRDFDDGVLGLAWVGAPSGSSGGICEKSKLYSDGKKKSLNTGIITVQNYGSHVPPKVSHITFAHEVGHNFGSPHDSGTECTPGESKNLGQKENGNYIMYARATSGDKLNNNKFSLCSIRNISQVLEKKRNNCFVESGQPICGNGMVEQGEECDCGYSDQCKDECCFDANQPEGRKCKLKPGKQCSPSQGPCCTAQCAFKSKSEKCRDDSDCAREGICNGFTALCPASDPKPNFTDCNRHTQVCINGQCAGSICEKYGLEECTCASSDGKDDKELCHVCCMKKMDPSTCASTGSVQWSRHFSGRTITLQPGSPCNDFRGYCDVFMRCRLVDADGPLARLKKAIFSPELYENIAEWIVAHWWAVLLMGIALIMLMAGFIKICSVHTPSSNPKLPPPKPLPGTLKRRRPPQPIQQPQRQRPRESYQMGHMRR
NR3A LBD binder: NR3A (human) ligand-binding domain modulation | NR3A LBD differential scanning fluorimetry, Tm shift; 0% = protein alone, 100% = glycine-bound protein | Tm shift relative to glycine control, % at 25 µM | actives 2.5% (n = 340,000);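 active = melting temperature shift of at least 10% of the positive control shift, at one fixed dose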
KLK7 zymogen act: activates the human kallikrein-7 zymogen. activation, % at 7 µM. purified proKLK7, EDANS-DABCYL substrate fluorescence; 100% is mature enzyme control, 0% vehicle. P49862. actives 0.9% (n = 370,000);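 active = activation above the mean of all tested compounds plus 3 SD, computed per campaign excluding outliers beyond control limits, cut at about 13% in these data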
rCAG binder: binds r(CAG) RNA repeats. r(CAG) RNA repeat, TO-PRO-1 dye displacement fluorescence. inhibition, % at 3 µM. actives 1.3% (n = 370,000). AID 651821;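 active = inhibition above the plate cutoff, the mean of all test compounds on that plate plus 3 SD, cut at about 35% in these data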;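 note: higher means more dye released from RNA so lower well fluorescence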
A number is an active result; n = inactive; x = no result given.

SMILES	ADAM17 inh	AHR act	ADAM10 inh	NR3A LBD binder	KLK7 zymogen act	rCAG binder
Cc1ccnc(NC(=O)c2cccc(S(=O)(=O)N3CCN(c4ccccc4)CC3)c2)c1	n	n	n	x	n	n
O=C(/C=C/Nc1ccc(F)cc1Br)c1ccccc1	n	51	n	n	n	n
C=CCN=C1S/C(=C\N(C)C)C(=O)N1S(=O)(=O)c1ccc(C)cc1	n	n	n	12	n	n
CN1CCN(c2nc3c(c(=O)[nH]c(=O)n3C)n2Cc2ccc(Cl)cc2)CC1	n	x	n	n	n	n
O=C(CSc1nc(-c2ccccc2)c(-c2ccccc2)[nH]1)Nc1ccc2c(c1)OCO2	n	n	n	13	n	n
COC(=O)N/N=C/c1cc(Cl)cc(Cl)c1OCc1ccc(F)cc1	n	55.2	n	n	n	n
COc1ccc2nc(SCC(=O)NCc3ccc(F)cc3)[nH]c2c1	n	n	n	n	n	n
O=C(/C(=N\Nc1ccc(Br)cc1)Sc1nnnn1-c1ccccc1)c1ccccc1	n	n	n	20	n	n
NS(=O)(=O)c1ccc(N/N=C/c2ccccc2Br)cc1	n	n	n	14	n	n
Cc1ccc(NC(=O)Nc2ccc3c(c2)OCO3)nc1	n	n	n	n	n	n
Cc1ccc(-n2c(SCC(=O)NN=Cc3c[nH]c4ccccc34)nnc2-c2ccccc2)cc1	n	x	n	x	n	n
C=CCn1c(SCC(=O)N2CCN(c3ccccc3)CC2)nc2c([nH]c3ccccc32)c1=O	n	65.6	n	n	n	n
CCCC(=O)Nc1ccc(Cl)c(NC(=S)NC(=O)c2ccco2)c1	n	53	n	n	n	n
COC(=O)C1=C(C)N(Cc2ccccc2C(F)(F)F)C(=NCc2ccc3c(c2)OCO3)NC1c1ccccc1C(F)(F)F (stereo not drawn)	n	x	n	x	n	n
O=C(NC(=S)Nc1cc([N+](=O)[O-])ccc1Cl)c1ccccc1	n	71	n	n	n	n
CCOC(=O)c1ccc(NC(=O)c2ccc(NC(=O)c3ccccc3)cc2)cc1	n	n	n	30.2	n	n
O=S(=O)(Nc1ccccn1)c1cccc(S(=O)(=O)c2ccc(Br)cc2)c1	n	n	n	14	n	n
Cc1ccc2[nH]c(=O)c(C(c3nnnn3CC3CCCO3)N3CCc4ccccc4C3)cc2c1 (stereo not drawn)	n	n	n	n	n	n
O=[N+]([O-])c1ccc(N/N=C/c2ccccc2O)cc1	n	n	n	38	n	n
Cc1ccc(S(=O)(=O)N2CCC(C(=O)OCCOc3cccc(C)c3)CC2)cc1	n	n	n	20	n	n
Cc1ccc([N+](=O)[O-])cc1NC(=S)NCCc1ccccc1	n	52	n	n	n	n
CO[C@@H]1CN(C)C(=O)c2ccc(NS(=O)(=O)c3c(C)noc3C)cc2OC[C@@H](C)NC[C@@H]1C	n	x	n	x	n	n
COc1ccccc1C(=O)Nc1cccc2cccnc12	n	78.2	n	n	n	n
COc1cc(/C=N/NC(=O)c2cc3ccccc3[nH]2)ccc1O	n	53	n	34	n	n
O=C(Nc1cccc(NC(=O)c2cccs2)c1)c1ccc(Br)cc1	n	n	n	13	n	n
SMILES	ADAM17 inh	AHR act	ADAM10 inh	NR3A LBD binder	KLK7 zymogen act	rCAG binder
COc1cc(CN2CC(=O)N(c3cc(Cl)ccc3C)C2=S)cc(OC)c1OC	n	n	n	n	n	n
Cc1ccc2ncccc2c1NS(=O)(=O)c1ccccc1	n	n	n	n	n	n
O=C(C(=O)N1CCC(CNC(=O)C2COc3ccccc3O2)CC1)c1cccs1 (stereo not drawn)	n	x	n	x	n	n
Cc1ccc(Sc2ncccc2[N+](=O)[O-])cc1	n	n	n	n	n	n
C/C(=N\NC(=O)c1ccn(C)n1)c1ccc(NC(=O)c2cccc(F)c2)cc1	n	n	n	16	n	n
CC(C)(C)c1ccc(C(=O)Nc2ncn[nH]2)cc1	n	69.7	n	n	n	n
Oc1c(Cl)cc(Cl)cc1C=Nc1cc(C(F)(F)F)ccc1N1CCc2ccccc2C1	n	68	n	n	n	n
O=C(CSc1nc2[nH]c(=O)cc(O)c2s1)Nc1nncs1	n	x	n	n	n	n
C[C@H](O)[C@@H]1C(=O)N2CCc3c([nH]c4c(-c5ccccc5)cccc34)[C@@H]2C[C@@H]1N(C)C(=O)/C=C/c1ccccc1	n	x	n	x	n	n
CCN(CC)S(=O)(=O)c1ccc(N/N=C(\C)c2ccncc2)nc1	n	n	n	n	n	n
COc1ccc(C(=O)N2CCN(Cc3ccccc3)CC2)cc1[N+](=O)[O-]	n	n	n	n	n	n
COc1ccc(C[N+]2=C(N)NC3=C4CCCCC4n4c(=O)n(-c5ccccc5)c(=O)n4C3C2)c(OC)c1 (stereo not drawn)	n	x	n	x	n	n
CCc1nc(SCC(=O)c2cccs2)c2oc3ccccc3c2n1	n	57	n	n	n	n
O=S1(=O)CC2c3ccccc3CN2CN1Cc1ccc(F)cc1 (stereo not drawn)	n	x	n	x	n	n
Cc1ccc(-c2nc(CN3CCN(C(=O)C4CCCO4)CC3)cs2)cc1 (stereo not drawn)	n	n	n	11	n	n
C/C(=N/Nc1ccnc2cc(Cl)ccc12)c1ccc(N)cc1	n	57	n	n	n	n
COc1ccc(CN2CCN(S(=O)(=O)c3ccccc3)CC2)c(OC)c1	n	52	n	n	n	n
C[C@H]1[C@@H](NC(=O)C(c2ccccc2)c2ccccc2)CC[C@@]23CCCN2C(=O)CCC[C@@H]13	n	x	n	x	x	x
C[C@H]1COc2cc(Br)ccc2S(=O)(=O)N1Cc1cn(CC2CCCCC2)nn1	n	x	n	x	n	n
Cc1cnc(C(=O)OCC(=O)Nc2ccc(Br)c(C)c2)cn1	n	n	n	12	n	n
COc1cccc(-c2nn(C)c3sc(C(=O)NCc4ccc(C)o4)cc23)c1	n	n	n	n	n	n
CC(=O)CC[C@H]1CC[C@]2(CCCN(C(=O)c3ccccc3)C2)O1	n	x	n	x	n	n
C(=N\Nc1nc2ccccc2s1)/c1ccc2c(c1)OCO2	n	112	n	n	n	n
CCOCCn1c(=O)c2c(nc3n2CC(C)CN3Cc2ccccc2)n(C)c1=O (stereo not drawn)	n	n	n	n	n	n
COc1ccc(C(=O)NC(=S)Nc2ccc([N+](=O)[O-])cc2C)cc1OC	n	n	n	28	n	n
SMILES	ADAM17 inh	AHR act	ADAM10 inh	NR3A LBD binder	KLK7 zymogen act	rCAG binder
CCc1ccc(NC(=O)CCc2nnc3ccc(N4CCC5(CC4)OCCO5)nn23)cc1	n	n	n	11	n	n
COc1ccc(NC(=O)CN(C)CC(=O)NC(=O)NC2CCCCC2)cc1	n	n	n	n	n	n
Cc1noc(C)c1COc1cccc(C(=O)Nc2ccc3c(c2)OCO3)c1	n	n	n	n	n	n
COc1cccc(Nc2nc(NCCO)nc(N3CCCC3)n2)c1	n	48	n	n	n	n
COCCCNc1nc(N)c([N+](=O)[O-])c(NCc2ccccc2)n1	n	n	n	n	n	n
CCN1/C(=C/C=C/c2oc3ccc(-c4ccccc4)cc3[n+]2CC)Oc2ccc(-c3ccccc3)cc21	n	n	n	60	n	n
COc1ccc(-c2nn(-c3ccccc3)cc2C(=O)Nc2ccc(C(=O)O)cc2)cc1OC	n	n	n	n	n	n
CSc1c(CC(=O)Nc2ccccc2)n(C)c2ccccc12	n	58	n	n	n	n

Source: PubChem (several laboratories)
